Potency and affinity values are given separately. The source made the active and inactive calls. Entries that show only a call come without a potency. No rule for the calls is given here.

This is an account of results in PubChem BioAssay AID1117271 (Broad Institute, 2014).

A short description of this experiment: inhibitors of orthopox intermediate gene expression, dose response, cell-based, single fluorophore reporter, dry powder (AID 1117271).

As to `COc1ccccc1-c1ccc(CN(C)C[C@@H]2Oc3cc(C#C[C@@H](C)O)ccc3S(=O)(=O)N([C@@H](C)CO)C[C@@H]2C)cc1`, the outcome was inactive.
